The supplement of paper PMC7695840
Where a name gives a salt, the structure may show the parent alone.

Key:
[1] = system: Staphylococcus aureus MW2 delta-mecA (mecA-); assay: normalized GFP fluorescence (growth of mecA- strain) (fraction of control range); higher = more growth of mecA- strain; details: compound concentration: 150 uM; cefoxitin: subinhibitory; fluorescent label: GFP
Outline: (§1)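 Pre-induced S. aureus MW2 cells carrying the gene (DsRed) and deletion cells lacking it (GFP) were combined 1:1 in LB containing a subinhibitory antibiotic dose set each day, then dispensed at 5 µL/well onto 150 μM compound (1.5% DMSO) in 1536-well plates as a single replicate. After 20 h at 37 °C and 90% humidity without shaking, DsRed (540/590) and GFP (485/520) were read. Each channel was scaled per plate between the medians of the single-strain controls, and plates with high untreated ratios and rows with DsRed/GFP >10 were excluded.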

[2] = system: Staphylococcus aureus MW2 (mecA+); assay: normalized DsRed fluorescence (growth of mecA+ strain) (fraction of control range); higher = more growth of mecA+ strain; details: compound concentration: 150 uM; cefoxitin: subinhibitory; fluorescent label: DsRed
Outline: as §1

SMILES | normalized GFP fluorescence [1] | normalized DsRed fluorescence [2]
CCCN(CCC)S(=O)(=O)c1ccc(C(=O)O)cc1 | 0.462 | 0.343
NS(=O)(=O)c1cc2c(cc1C(F)(F)F)NC(Cc1ccccc1)NS2(=O)=O (stereo not drawn) | 0.428 | 0.653
CC(C)(C)NC[C@H](O)COc1cccc2c1CCCC2=O | 0.401 | 0.5
Cc1cn(-c2cc(NC(=O)c3ccc(C)c(Nc4nccc(-c5cccnc5)n4)c3)cc(C(F)(F)F)c2)cn1 [Nilotinib (AMN-107)] | 0.547 | 0.566
CNC1(C)C2CCC(C2)C1(C)C (stereo not drawn) | 0.71 | 0.669
c1ccc2[nH]c(-c3cscn3)nc2c1 | 0.302 | 0.444
C=C[C@H]1CN2CC[C@H]1C[C@@H]2[C@@H](O)c1ccnc2ccc(OC)cc12 | 0.452 | 0.631
Cc1ccc(C(=O)Nc2ccc(S(=O)(=O)O)c3cc(S(=O)(=O)O)cc(S(=O)(=O)O)c23)cc1NC(=O)c1cccc(NC(=O)Nc2cccc(C(=O)Nc3cc(C(=O)Nc4ccc(S(=O)(=O)O)c5cc(S(=O)(=O)O)cc(S(=O)(=O)O)c45)ccc3C)c2)c1 | 0.319 | 0.63
CC1=C(/C=C/C(C)=C/C=C/C(C)=C/C(=O)O)C(C)(C)CCC1 | -0.00103 | 0.642
CN(C)CCOC(C)(c1ccccc1)c1ccccn1 (stereo not drawn) | 0.411 | 0.892
CN(C)CC(c1ccc(O)cc1)C1(O)CCCCC1 (stereo not drawn) | 0.107 | 1.1
C[N+](C)(C)CCO.[Cl-] | 0.657 | 0.615
Cc1cc(C#N)cc(C)c1Oc1nc(Nc2ccc(C#N)cc2)nc(N)c1Br [Etravirine (TMC125)] | 0.423 | 0.589
CC(=O)OCC(=O)NCCCOc1cccc(CN2CCCCC2)c1 [Roxatidine acetate HCl] | 0.438 | 0.76
CCOC(=O)O[C@]1(C(=O)OCCl)CC[C@H]2[C@@H]3CCC4=CC(=O)C=C[C@]4(C)[C@H]3[C@@H](O)C[C@@]21C [Loteprednol etabonate] | 0.281 | 0.603
CC(C)(O)c1ccccc1CC[C@@H](SCC1(CC(=O)O)CC1)c1cccc(/C=C/c2ccc3ccc(Cl)cc3n2)c1 | -0.0136 | 0.632
CCCCN1CCCCC1C(=O)Nc1c(C)cccc1C (stereo not drawn) | 0.62 | 0.887
COc1cc2c(Oc3ccc4[nH]c(C)cc4c3F)ncnc2cc1OCCCN1CCCC1 [Cediranib (AZD2171)] | -0.00111 | 1.4
COC(=O)Nc1nc2cc(C(=O)c3ccccc3)ccc2[nH]1 | 0.145 | 1.25
C[C@]12CC[C@@H]3c4ccc(O)cc4CC[C@H]3[C@@H]1C[C@@H](O)[C@@H]2O | 0.63 | 0.459
Cc1ccnc(NS(=O)(=O)c2ccc(N)cc2)n1 | 0.459 | 0.528
Cc1ncc(C[n+]2csc(CCO)c2C)c(N)n1 | 0.111 | 1.23
CC(C)(Oc1ccc(CCNC(=O)c2ccc(Cl)cc2)cc1)C(=O)O | 0.407 | 0.804
CO[C@@]1(NC(=O)CSCC#N)C(=O)N2C(C(=O)O)=C(CSc3nnnn3C)CS[C@@H]21 | 0.268 | 0.711
COc1ccc(-c2ccc3cc(C(=O)O)ccc3c2)cc1C12CC3CC(CC(C3)C1)C2 | 0.582 | 0.97

SMILES | normalized GFP fluorescence [1] | normalized DsRed fluorescence [2]
CC(C)C(=O)Oc1ccc(CO)cc1[C@H](CCN(C(C)C)C(C)C)c1ccccc1 [Fesoterodine fumarate (Toviaz)] | 0.00662 | 1.38
CC(=O)O[C@H]1C(=O)[C@@]2(C)[C@H]([C@H](OC(=O)c3ccccc3)[C@]3(O)C[C@H](OC(=O)[C@H](O)[C@@H](NC(=O)c4ccccc4)c4ccccc4)C(C)=C1C3(C)C)[C@]1(OC(C)=O)CO[C@@H]1C[C@@H]2O [Paclitaxel (Taxol)] | 0.188 | 0.669
CCCNC(C)C(=O)Nc1c(C)csc1C(=O)OC (stereo not drawn) [Articaine HCl] | 0.567 | 0.672
C[N+]1(C)[C@@H]2CC[C@H]1C[C@@H](OC(=O)C(O)c1ccccc1)C2 (stereo partly drawn) | 0.29 | 0.71
CN(C)CCCOc1nn(Cc2ccccc2)c2ccccc12 | 0.19 | 1.11
CC[C@]12C=CCN3CC[C@@]4(c5cc([C@@]6(C(=O)OC)C[C@@H]7C[C@@H](C(C)(F)F)CN(Cc8c6[nH]c6ccccc86)C7)c(OC)cc5N(C)[C@H]4[C@@](O)(C(=O)OC)[C@@H]1OC(C)=O)[C@@H]32 [Vinflunine Tartrate] | 0.315 | 0.556
Oc1ccc(OCc2ccccc2)cc1 | 0.0954 | 0.522
Cc1nc(-c2ccc(OCC(C)C)c(C#N)c2)sc1C(=O)O [Febuxostat (Uloric)] | 0.0973 | 0.396
C=C(c1ccc(C(=O)O)cc1)c1cc2c(cc1C)C(C)(C)CCC2(C)C [Bexarotene] | 0.666 | 0.742
N[C@@H](CC(=O)N1CCn2c(nnc2C(F)(F)F)C1)Cc1cc(F)c(F)cc1F | 0.306 | 0.577
CC(=O)S[C@@H]1CC2=CC(=O)CC[C@]2(C)[C@H]2CC[C@@]3(C)[C@@H](CC[C@@]34CCC(=O)O4)[C@H]12 | 0.734 | 0.584
Cn1c(=O)c2[nH]cnc2n(C)c1=O [Aminophylline (Truphylline)] | 0.38 | 1.18
CC(C)(C)c1ccc(C(O)CCCN2CCC(C(O)(c3ccccc3)c3ccccc3)CC2)cc1 (stereo not drawn) | 0.00757 | 0.056
Nc1c2c(nc3ccccc13)CCCC2 | 0.414 | 0.996
CO[C@H]1C[C@@H]2CC[C@@H](C)[C@@](O)(O2)C(=O)C(=O)N2CCCC[C@H]2C(=O)O[C@H]([C@H](C)C[C@@H]2CC[C@@H](OC(=O)C(C)(CO)CO)[C@H](OC)C2)CC(=O)[C@H](C)/C=C(\C)[C@@H](O)[C@@H](OC)C(=O)[C@H](C)C[C@H](C)/C=C/C=C/C=C/1C [Temsirolimus (Torisel)] | -0.00155 | 1.96
O=C(O)c1cccnc1 [Niacin (Nicotinic acid)] | 0.536 | 0.614
CC(C)Oc1ccc2c(=O)c(-c3ccccc3)coc2c1 [Ipriflavone] | 0.362 | 0.57
CC(C)(CO)[C@@H](O)C(=O)NCCCO | 0.406 | 0.653
CCN(CC)CCOc1ccc2c(c1)C(=O)c1cc(OCCN(CC)CC)ccc1-2 | 0.282 | 0.512
COc1c2occc2cc2ccc(=O)oc12 | 0.476 | 0.402
NS(=O)(=O)c1cc2c(cc1Cl)NCNS2(=O)=O | 0.562 | 0.865
CC(=O)N(CC(O)CN(C(C)=O)c1c(I)c(C(=O)NCC(O)CO)c(I)c(C(=O)NCC(O)CO)c1I)c1c(I)c(C(=O)NCC(O)CO)c(I)c(C(=O)NCC(O)CO)c1I (stereo not drawn) | 0.268 | 0.83
CCN(CC)CCNC(=O)c1cc(S(C)(=O)=O)ccc1OC | 0.437 | 0.945
CC(C)NCC(O)COc1cccc2[nH]ccc12 (stereo not drawn) | 0.242 | 1.01
Nc1ncnc2c1ncn2[C@@H]1O[C@H](COP(=O)(O)O)[C@@H](O)[C@H]1O | 0.4 | 0.484

SMILES | normalized GFP fluorescence [1] | normalized DsRed fluorescence [2]
CN(C)CCN(Cc1ccccc1)c1ccccn1 | 0.488 | 0.468
OCC(S)CS (stereo not drawn) | 0.185 | 0.549
CN(C)CCC[C@@]1(c2ccc(F)cc2)OCc2cc(C#N)ccc21 | 0.12 | 0.762
COc1ccc(CC2c3cc(OC)c(OC)cc3CC[N+]2(C)CCC(=O)OCCCCCOC(=O)CC[N+]2(C)CCc3cc(OC)c(OC)cc3C2Cc2ccc(OC)c(OC)c2)cc1OC (stereo not drawn) | 0.325 | 0.862
CN(C)CC/C=C1/c2ccccc2COc2ccc(CC(=O)O)cc21 [Olopatadine hydrochloride (Opatanol)] | 0.475 | 0.587
C#C[C@]1(O)CC[C@H]2[C@@H]3CCC4=CC(=O)CC[C@@H]4[C@H]3CC[C@@]21CC | 0.305 | 1.05
O=S(=O)(O)CCS | 0.0478 | 0.565
C[C@H](CS)C(=O)N1CCC[C@H]1C(=O)O | 0.232 | 0.842
CC(C)(C)C(=O)OCOP(=O)(COCCn1cnc2c(N)ncnc21)OCOC(=O)C(C)(C)C [Adefovir Dipivoxil (Preveon, Hepsera)] | 0.38 | 0.712
CCc1ccc(CCOc2ccc(CC3SC(=O)NC3=O)cc2)nc1 (stereo not drawn) | 0.499 | 0.952
CN(C)c1nc(N(C)C)nc(N(C)C)n1 | 0.159 | 0.887
CCN(CC)CC(=O)Nc1c(C)cccc1C | 0.574 | 0.76
CCN1CC(CCN2CCOCC2)C(c2ccccc2)(c2ccccc2)C1=O (stereo not drawn) | 0.294 | 0.634
N=C(N)NC(=N)NCCc1ccccc1 | 0.435 | 0.624
CN(C)CCN(Cc1cccs1)c1ccccn1 | 0.185 | 0.778
Cc1nnc(C(=O)NC(C)(C)c2nc(C(=O)NCc3ccc(F)cc3)c(O)c(=O)n2C)o1 [Raltegravir (MK-0518)] | 0.051 | 0.507
CCC(=O)O[C@]1(C(=O)CCl)[C@@H](C)C[C@H]2[C@@H]3CCC4=CC(=O)C=C[C@]4(C)[C@@]3(F)[C@@H](O)C[C@@]21C [Clobetasol propionate] | -0.000558 | 1.15
N[C@@H](Cc1c[nH]c2ccccc12)C(=O)O | 0.368 | 0.604
COc1ccc2[nH]c([S@@+]([O-])Cc3ncc(C)c(OC)c3C)nc2c1 | 0.281 | 1.15
NS(=O)(=O)c1cc(C2(O)NC(=O)c3ccccc32)ccc1Cl (stereo not drawn) | 0.344 | 0.584
OCCOCCN1CCN(C(c2ccccc2)c2ccc(Cl)cc2)CC1 (stereo not drawn) | -0.0253 | 0.833
c1ccc([C@H]2CN3CCSC3=N2)cc1 | 0.522 | 0.535
CN(C)CCC(c1ccc(Br)cc1)c1ccccn1 (stereo not drawn) | 0.11 | 1.02
S=c1[nH]cnc2nc[nH]c12 | 0.195 | 0.762
